This assay can be described thus: Acumen qHTS Assay for Inhibitors of the mTORC1 Signaling Pathway in WT MEF Cells: Hit Validation. Also: nearly all actives have a fitted effect of over 60% in size. The essentials:
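Read-out is immunofluorescent phospho-rpS6 (Ser235/236) normalised to PI-stained cell number, reported as % active cells using a 7.5 nM rapamycin threshold. Cells: WT or Tsc2-/-, p53-/- MEFs, compound-exposed 24 h at 37C; PI count also tracks viability.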
In general terms: In qHTS, concentration-response curves come from the screen itself.

SMILES strings stand for the structures. Results filed as inconclusive are left out. A call without a number means that no potency is given here. The source made the active and inactive calls. Calls follow the shape of the dose curve; as a rule, active = well fitted inhibition curve with a large enough effect; inconclusive = small, poorly fitted or top-dose-only effect; inactive = no such curve, though single readings can be large or run the other way.
Potency is read from the fitted curve at half-maximal effect.

For the molecule `Cc1ccc(C(=O)CC2(O)C(=O)N(Cc3ccccc3)c3ccc(Br)cc32)cc1` (stereo not given), the Potency entry is “inactive”.
As to `COc1cccc(-n2c(-c3ccco3)nc3c(cnn3-c3ccc(C)cc3)c2=O)c1`, the Potency entry is “inactive”.
The entry for `Cc1cccc(N(CC(=O)NCCSc2ccc(Cl)cc2)S(=O)(=O)c2ccccc2)c1C` is “inactive”; for `CN(C)CCN(Cc1ccco1)C(=O)c1cc2c(s1)-c1ccccc1OC2` it is “inactive”.
For `CCN1C(=O)c2ccccc2Sc2ccc(NC(=O)Cc3ccc(OC)cc3)cc21`, the Potency result is “inactive”.
The entry for `CCC(Sc1nncn2c1cc1oc(C)cc12)C(=O)Nc1ccc(F)cc1` (stereo not given) is “inactive”; for `COc1ccc(N2CCN(C(=O)C(C)n3nc(C)c4sc5ccccc5c4c3=O)CC2)cc1` (stereo not given) it is “inactive”.
The entry for `Cn1nnnc1SCCCNCc1cc(Cl)ccc1OCc1ccc(F)cc1` is “inactive”; for `COc1ccc(OCC(=O)Nc2ccc3nn(-c4ccc(OC)cc4)nc3c2)cc1` it is “inactive”.
The entry for `CCCSc1ncc(Cl)c(C(=O)Nc2ccc(S(=O)(=O)N3CCCCC3C)cc2)n1` (stereo not given) is “inactive”; for `Cc1ccc(CNS(=O)(=O)c2cc(C(=O)Nc3cccc(C(F)(F)F)c3)ccc2F)cc1` it is “inactive”.
Turning to `C#Cc1cccc(Nc2ncnc3cc(OCCOC)c(OCCOC)cc23)c1`, the Potency entry is “inactive”.
The entry for `CCc1ccc(C(=O)CC2(O)C(=O)N(CCc3ccccc3)c3ccc(Cl)cc32)cc1` (stereo not given) is “inactive”.
Consider `CCN1CCC(N(Cc2ccc(F)cc2)C(=O)Nc2ccc(C)c(F)c2)CC1`, for which the Potency entry is “inactive”.
The entry for `COCCCNC(=O)c1ccc(CSc2nc3cccnc3n2Cc2ccc(OC)cc2)cc1` is “inactive”.
With `CCCCS(=O)(=O)c1oc(-c2ccc(F)cc2)nc1S(=O)(=O)c1ccc(C)cc1`, the Potency was 5.21 µM (active).
The entry for `Cc1ccc(C)c(NC(=O)Nc2cc3c(cc2N2CCCCC2)n(C)c(=O)n3C)c1` is “inactive”; for `COc1ccc(CNC(=O)C2CCN(c3nc4ccc(C)cc4[nH]3)CC2)cc1` it is “inactive”.
The entry for `CC(C)N(C(=O)CSc1nc2ccc(Cl)cc2[nH]1)c1ccccc1` is “inactive”; for `CCCCOc1ccc(Cn2c(=O)sc3ccccc32)cc1` it is “inactive”.
On to `Cc1cc(C)c(/C=C2\C(=O)Nc3ccccc32)[nH]1`, for which the Potency result was “inactive”.
The entry for `Cc1ccc(NC(=O)CSc2nc(=O)cc(N)n2CCc2ccccc2)cc1` is “inactive”.
The entry for `C#CC(C)(CC)NC(=O)Cn1nnc(-c2ccc(OCc3c(F)cccc3Cl)cc2)n1` (stereo not given) is “inactive”.
The entry for `O=C(Nc1ccc(Cl)cc1)C1CCC(CNS(=O)(=O)c2ccc(Br)s2)CC1` (stereo not given) is “inactive”; for `CCCN1C(=O)C(Cc2nc3ccccc3c(=O)n2CC)c2cc(Br)ccc21` (stereo not given) it is “inactive”.
For the molecule `Cc1cccc(C(=O)Nc2c3c(nn2-c2ccc(Cl)cc2)CS(=O)(=O)C3)c1`, the Potency result is “inactive”.
The entry for `O=C(CC(NCc1cccnc1)C(=O)O)Nc1ccc(O)cc1` (stereo not given) is “inactive”; for `COc1ccc(NC(=O)CSc2c3c(nc4ccccc24)CCC3)c(OC)c1` it is “inactive”; for `COc1ccc(CCNC(=O)c2ccc3c(c2)N(Cc2ccccc2)CCS3)cc1OC` it is “inactive”.
The figure for `CCN(c1ccccc1)S(=O)(=O)c1cc(C(=O)Nc2ccc(Br)cc2)ccc1F` is 13.1 µM (active); for `Cc1ccc(CS(=O)(=O)c2ncc(Cl)c(C(=O)Nc3nnc(C(C)C)s3)n2)cc1` it is 11.7 µM (active); for `COc1ccc(Cl)cc1NC(=O)CCCS(=O)(=O)c1nc(-c2ccc(OC)c(OC)c2)cc(C(F)(F)F)n1` it is 3.69 µM (active).
The entry for `COc1cc(Cl)c(C)cc1NC(=O)C1CCN(c2nc3ccccc3n3cccc23)CC1` is “inactive”; for `O=C(CC1(O)C(=O)N(CCc2ccccc2)c2ccc(Br)cc21)c1ccccc1O` (stereo not given) it is “inactive”; for `O=C(NCc1ccc(F)cc1)c1ccc2c(Cl)c3c(nc2c1)CCCC3` it is “inactive”.
Turning to `CCOc1ccc(-c2cnc(NCc3ccc(C(F)(F)F)cc3)n2C)cc1`, the Potency result was “inactive”.
Regarding `Cc1ccc(-n2ncc(C(=O)NCCCN3CCc4ccccc4C3)c2C2CCN(C(=O)OC(C)(C)C)CC2)c(C)c1`, the Potency result was “inactive”.
As for `CCNS(=O)(=O)c1cc(-c2nnc(Nc3cccc(C(F)(F)F)c3)c3ccccc23)ccc1C`, the Potency result is “inactive”.
The entry for `COc1ccc(C)cc1NC(=O)C(Cc1ccccc1)NS(=O)(=O)c1ccc(Br)s1` (stereo not given) is “inactive”.
The entry for `CC(C)(C)c1ccc(S(=O)(=O)N2CCC(c3ccncc3)CC2)cc1` is “inactive”.

These data come from PubChem BioAssay AID651789 (National Center for Advancing Translational Sciences (NCATS), 2012).
